According to PubChem BioAssay (Tox21):
Results filed as inconclusive are left out. Values without a mark were called inactive. Active and inactive are the calls of the source. Calls follow the shape of the dose curve; as a rule, active = well fitted inhibition curve with a large enough effect in the signal ratio in the repeat runs (not every such curve was filed as active); inconclusive = weak or mixed curves, or effect the other way; inactive = flat fitted curve, though single readings scatter; the % refers to the signal ratio.

experiment: cAMP Responsive Elements (CRE) small molecule antagonists, cell-based qHTS assay (AID 1963591); conditions: CRE-bla HEK293T, beta-lactamase FRET ratio; series mostly up to 92.4 µM; activity change, negative = inhibition: at the top concentration
Description: U.S. Tox21 Program National Center for Advancing Translational Sciences [NCATS] Division of Preclinical Innovation [DPI] U.S. Environmental Protection Agency [EPA] National Institutes of Environmental Health Sciences [NIEHS] National Toxicology Program [NTP] U.S. Food and Drug Administration [FDA] Tox21 Assay Overview: CREB (cyclic-AMP Responsive Element Binding Protein) is a cellular transcription factor. It binds to certain DNA sequences called cAMP Responsive Elements (CRE) and regulates the transcription of the genes. […] This cell line can be used to find agonists/antagonists of the cyclic AMP signaling pathway. The activation of the report gene under culture conditions can be detected by fluorescence intensity. This cell line has been used to screen the Tox21 10K compound library to […].
Tox21 Assay Protocol Summary: CRE-bla Hek 293T cells were suspended in assay medium (DMEM containing 10% dialyzed FBS, 0.1 mM NEAA, 1 mM sodium pyruvate and 25 mM HEPES) and dispensed at 2,000 cells/4 uL /well into 1536-well black wall/clear bottom plates using a Multidrop Combi (ThermoFisher Scientific, Waltham, MA) dispenser. After the assay plates were incubated at 37 C/5% CO2 for 18 hrs, 23 nL of compounds dissolved in DMSO, positive controls or DMSO only was transferred to the assay plate by a pintool workstation (Kalypsys, San Diego, CA), followed by addition of 1 […] uL of 1.25uM NKH477 (0.25 uM as final concentration) in assay medium using a Flying Reagent Dispenser (Aurora Discovery, San Diego, CA). The plates were incubated at 37 C and 5% CO2 for 3 hrs. Then 1 uL of LiveBLAzer B/G FRET substrate (Invitrogen, Carlsbad, CA) was added to each well using Bioraptr Flying Reagent Dispenser (FRD, Aurora Discovery, San Diego, CA). The plates were incubated at room temperature for 2 h.
% is scaled to controls: 0 for no effect and ±100 for the full control effect.

| Structure (SMILES) | activity change, negative = inhibition | Potency |
| --- | --- | --- |
| C[C@@H]1CCC[C@H](C)N1 | -2.7% [at 42.4 µM] | – |
| O=C1CCN(c2ccccc2)N1 | 6.75% | – |
| CCCC(O)C(O)CO (stereo not given) | -10.1% | – |
| COC(=O)c1c(Cl)c(Cl)c(C(=O)OC)c(Cl)c1Cl | – | inactive |
| CCCCC1CCC(=O)O1 (stereo not given) | -0.687% | – |
| CC(=O)NC(Cc1ccccc1)C(=O)O (stereo not given) | -5.24% [at 42.4 µM] | – |
| COc1c(Cl)ccc(Cl)c1C(=O)O | – | inactive |
| CCOc1ncc(F)c(=O)[nH]1 | -8.19% [at 42.4 µM] | – |
| CC(C)(C)C(=O)OCOP(=O)(COCCn1cnc2c(N)ncnc21)OCOC(=O)C(C)(C)C | 21% [at 42.4 µM] | – |
| CC(=O)O[C@H]1C[C@@H]2CC[C@@]1(C)C2(C)C | 1.46% | – |
| OCC1CC2CC1C1CCC(CO)C21 (stereo not given) | 6.56% | – |
| Cc1cn([C@H]2C[C@H](F)[C@@H](CO)O2)c(=O)[nH]c1=O | 7.06% [at 42.4 µM] | – |
| O=C1CCCCCCCCCCCCCCCO1 | 9.8% | – |
| COC(=O)Nc1ccc(Cl)c(Cl)c1 | 3.13% | – |
| COc1ccccc1N=Nc1c(S(=O)(=O)O)cc2cc(S(=O)(=O)O)cc(NC(C)=O)c2c1O | -7.39% | – |
| CC(=O)N[C@H]1[C@H]([C@H](O)[C@H](O)CO)OC(C(=O)O)=C[C@@H]1N=C(N)N | -9.56% [at 42.4 µM] | – |
| CC1(C)C(C=C(Cl)Cl)C1C(=O)OCc1cccc(Oc2ccccc2)c1 (stereo not given) | – | inactive |
| Cc1cc(C)c(S(=O)(=O)O)cc1N=Nc1cc(S(=O)(=O)O)c2ccccc2c1O | -6.5% | – |
| CCOC(=O)c1ccc(N)cc1 | – | inactive |
| CC(=O)Nc1ccc(C)cc1 | 0.631% | – |

| Structure (SMILES) | activity change, negative = inhibition | Potency |
| --- | --- | --- |
| CC1(C)C(O)C(C)(C)C1O (stereo not given) | 0.659% | – |
| CC1CCCC(=O)C1=O (stereo not given) | 3.4% | – |
| COc1cc(CCC(C)=O)ccc1O | 2.64% | – |
| Nc1nnnn1-c1ccccc1 | -5.3% [at 42.4 µM] | – |
| Nc1cc(-c2ccncc2)c[nH]c1=O | – | inactive |
| C=C(C)C(=O)OCCNC(C)(C)C | -0.618% | – |
| CC(C)(C)C(=O)C1C(=O)c2ccccc2C1=O | – | inactive |
| CCC(C)CO (stereo not given) | – | inactive |
| C[C@@H]1CCN(C(=O)[C@H](CCCN=C(N)N)NS(=O)(=O)c2cccc3c2NC[C@H](C)C3)[C@@H](C(=O)O)C1 | -0.392% [at 42.4 µM] | – |
| CCC(C)S (stereo not given) | -3.11% [at 3.27 µM] | – |
| COC(=O)c1ccc(C)cc1C1=NC(C)(C(C)C)C(=O)N1 (stereo not given) | 4.06% | – |
| CCCCC(CC)COC(C)=O (stereo not given) | – | inactive |
| O=C(c1ccc2c(c1)C(=O)OC2=O)c1ccc2c(c1)C(=O)OC2=O | 2.08% | – |
| COc1cc(C(=O)NCc2ccc(OCCN(C)C)cc2)cc(OC)c1OC | 3.62% [at 42.4 µM] | – |
| CCCCCCCCCCCCCCC(=O)O | 2.79% | – |
| C=COCCCC | -9.13% | – |
| C=CCn1cc[n+](C)c1 | -0.565% | – |
| CC(=O)OC[C@H]1O[C@@H](OC(C)=O)[C@H](OC(C)=O)[C@@H]1OC(C)=O | -3.59% [at 42.4 µM] | – |
| CCOC(=O)[C@H](CCc1ccccc1)N[C@@H](C)C(=O)N1Cc2ccccc2C[C@H]1C(=O)O | -1.1% | – |
| CCCCCCC(C)(C)C(=O)O | -10.3% | – |
